Data on 12 molecules can be found in PubChem BioAssay (NCI).

The panel holds about 83,000 compounds, 20% with a hit somewhere; the sample as a whole holds those more often.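 Negative percent growth values reflect cell death: -40 means 40% of the cells present at the start died, and -100 means all died.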 Unmarked numbers belong to inactive results. Activity calls are given as the source filed them. The calls were made as follows: active = growth percent below 10; inactive = the rest.

Experiment in all cases: NCI-60 one-dose screen, 48 h (100 = growth as untreated, 0 = no growth, -100 = all killed)
Holding throughout (settings): 10 µM unless noted

Assay [1] relates to SR leukemia.
Assay [2] concerns RPMI-8226 leukemia.
For assay [3], the system named is OVCAR-8 ovarian.
Assay [4] relates to OVCAR-5 ovarian.
Assay [5] relates to OVCAR-4 ovarian.
In assay [6] the test system is SK-OV-3 ovarian.
Assay [7] concerns IGROV1 ovarian.
For assay [8], the system named is OVCAR-3 ovarian.
In assay [9] the test system is HS 578T breast.
Assay [10] has as its system NCI/ADR-RES ovarian.
Assay [11] relates to T-47D breast.
The test system of assay [12] is BT-549 breast.
Assay [13] relates to MDA-MB-435 melanoma.
The test system of assay [14] is SW-620 colon.
The subject of assay [15] is MCF7 breast.
Assay [16] deals with HCT-116 colon.
For assay [17], the system named is HCC-2998 colon.
Assay [18] concerns KM12 colon.

As for `C=C(c1ccc(OC)c(/C=C/C(=O)c2cc(OC)c(OC)c(OC)c2)c1)c1cc(OC)c(OC)c(OC)c1`, the growth was 9.47% (active) in assay [1]; 10.1% in [2]; 6.59% (active) in [3]; -51.3% (active) in assay [4]; 40% in [5]; 38.6% in [6]. The growth was 15.2% in assay [7]; -39.8% (active) in assay [8]; 96.5% in assay [9]; -7.33% (active) in [10]; 17.2% in assay [11]; 1.8% (active) in assay [12]. Moreover, the growth in assay [13] is -28.1% (active); in assay [14], -12.4% (active); in [15], 8.83% (active); in assay [16], -62.4% (active); in assay [17] it was 11.4%; in assay [18], -4.59% (active).

In the case of `CN1CCN(Cc2ccc(NC(=O)c3cncc(C#Cc4c(N)ncc5ccccc45)c3)cc2C(F)(F)F)CC1`, the growth was -42.6% (active) in assay [1]; -38% (active) in assay [2]; -62.3% (active) in assay [3]; -22.2% (active) in assay [4]; -55.1% (active) in [5]; 8.37% (active) in assay [6]. In addition, the growth was -62% (active) in assay [7]; -78.4% (active) in assay [8]; -31.5% (active) in [9]; -24.5% (active) in [10]; -64.5% (active) in assay [11]; 14.6% in assay [12]. Further, the growth is -90.3% (active) in assay [13]; -71.3% (active) in assay [14]; -70.8% (active) in assay [15]; -96.5% (active) in assay [16]; -60.7% (active) in assay [17]; -65.2% (active) in [18].

For `CCOC(=O)c1c(NC(=S)Nc2ccc([N+](=O)[O-])cc2)sc2c1CCCCC2`, the growth in assay [1] was 61.7%; in [2] it was 46.7%; in assay [3], 77.3%; in assay [4], 93.7%; in [5], 71.6%; in assay [6] it was 66%. In addition, the growth in assay [7] was 89.7%; in assay [8] it was 65.1%; in [9], 81.8%; in [10], 54%; in assay [11] it was 58.9%; in assay [12], 86.3%. Further, the growth in [13] was 88.2%; in assay [14], 98.8%; in [15], 70.1%; in assay [16], 70.5%; in assay [17] it was 96.8%; in assay [18], 72.2%.

Consider `CC(=O)c1ccc(Nc2nccc(-c3ccc(Cl)cc3)n2)cc1`, for which the growth in assay [1] is 58.3%; in [2] it was 93.6%; in [3] it was 91.7%; in [4] it was 91.6%; in assay [5] it was 105%; in assay [6] it was 108%. Besides, the growth in assay [7] was 103%; in assay [8], 109%; in [9] it was 95%; in [10] it was 96.1%; in [11] it was 80.2%; in [12] it was 100%. Further, the growth in assay [13] is 104%; in assay [14], 92.6%; in assay [15] it was 76.8%; in [16] it was 62.9%; in [17], 114%; in assay [18], 94.7%.

On to `O=C(Nc1ccc2[nH]ncc2c1)c1csc(Nc2ccccc2)n1`, for which the growth in assay [1] was 22.8%; in [2], 7.99% (active); in assay [3], 35.9%; in assay [4] it was 64.5%; in assay [5] it was 61.6%; in assay [6], 50.7%. Further, the growth is 54.9% in [7]; 13.1% in [8]; 38.3% in assay [9]; 16.5% in assay [10]; 37.1% in assay [11]; 62% in assay [12]. For the same molecule, the growth is -11.9% (active) in assay [13]; 21% in assay [14]; 35.3% in assay [16]; 62.5% in assay [17]; 27.7% in assay [18].

For `COC(=O)[C@H](C)NC(=O)c1ccc(NC(=O)c2[nH]c(C)c(Cl)c2Cl)c(OCCN)c1`, the growth in assay [1] was 67.2%; in assay [2], 96.9%; in [3] it was 96.2%; in assay [4], 106%; in assay [5] it was 113%; in assay [6] it was 106%. In addition, the growth in [7] was 104%; in [8] it was 108%; in assay [9], 101%; in assay [10] it was 107%; in assay [11], 99.6%; in assay [12] it was 97%. For the same molecule, the growth is 104% in assay [13]; 102% in assay [14]; 81.5% in assay [15]; 106% in assay [16]; 95.4% in assay [17]; 92.5% in [18].

Regarding `c1ccc2[nH]c(-c3ccc(-c4nccc5c4[nH]c4ccccc45)cc3)nc2c1`, the growth is -4.29% (active) in assay [1]; 61.1% in assay [2]; 16.5% in assay [3]; 129% in assay [4]; 23% in assay [5]; 104% in assay [6]. The growth was 94.5% in assay [7]; -24.2% (active) in assay [8]; 73.7% in assay [9]; 62.6% in assay [10]; 34.4% in assay [11]; 73.7% in [12]. The growth in assay [13] was 59.7%; in assay [14], 68.5%; in assay [15] it was 30.4%; in [16], 16.3%; in assay [17], 74%; in assay [18] it was 76.6%.

Consider `C=CC(=O)NCc1cccc(Nc2ncc(Br)c(NCCCNC(=O)C3CCC3)n2)c1`, for which the growth in assay [1] was 2.53% (active); in assay [2] it was -14.7% (active); in [3], 5.56% (active); in assay [4], 10.2%; in [5] it was -2% (active); in [6], -42% (active). Moreover, the growth is 1.89% (active) in [7]; -33.4% (active) in assay [8]; -14.1% (active) in assay [9]; 35.8% in assay [10]; -12% (active) in assay [11]; -50.2% (active) in [12]. For the same molecule, the growth was -51.4% (active) in assay [13]; 0.584% (active) in assay [14]; 1.62% (active) in assay [15]; 4.93% (active) in [16]; -48.6% (active) in assay [17]; 4.95% (active) in [18].

For `O=C(Nc1ncc(Cc2ccccc2)s1)c1cc(-c2ccccc2)nc2ccccc12`, the growth is 105% in assay [1]; 95.7% in assay [2]; 98.4% in assay [3]; 98.6% in assay [4]; 108% in assay [5]; 96.7% in [6]. Moreover, the growth is 87.3% in [7]; 104% in assay [8]; 92.6% in [9]; 87.8% in [10]; 91.7% in assay [11]; 99.3% in assay [12]. Besides, the growth in assay [13] is 104%; in [14] it was 96.2%; in [16] it was 95.3%; in assay [17], 99.2%; in [18], 105%.

Regarding `CCCCCCCCOC(=O)c1c(C)[nH]c(/C=C2\N=C(c3ccc[nH]3)C=C2OC)c1C`, the growth in assay [1] was 14.1%; in [2] it was -21% (active); in assay [3], 4.86% (active); in assay [4] it was 15.2%; in [5], 4.99% (active); in [6] it was 20.8%. In addition, the growth in [7] is 10.1%; in [8] it was -38.6% (active); in assay [9], -27.8% (active); in assay [10], 15.9%; in [11] it was 4.23% (active); in assay [13], -19.4% (active). Further, the growth in assay [14] is 5.83% (active); in assay [15] it was -58.1% (active); in assay [16], -83.5% (active); in assay [17], -26.4% (active); in [18], 0.693% (active).

Regarding `Cc1c(C(=O)C(SC(=S)N2CCOCC2)SC(=S)N2CCOCC2)nnn1-c1ccc([N+](=O)[O-])cc1`, the growth in assay [1] was 69.7%; in assay [2], 90.1%; in assay [3] it was 99.1%; in assay [4], 102%; in assay [5], 109%; in assay [6] it was 93.3%. Also, the growth is 98% in [7]; 108% in assay [8]; 123% in assay [9]; 111% in assay [10]; 92.3% in [11]; 92.5% in [12]. The growth is 105% in assay [13]; 100% in assay [14]; 96.5% in assay [16]; 104% in assay [17]; 111% in assay [18].

As to `O=C(OCc1ccc2c(Br)cc(Br)c(O)c2n1)N1CCN(C(=O)c2cc3ccccc3[nH]2)CC1`, the growth was 31.3% in assay [1]; 34.3% in [2]; 25.5% in assay [3]; 54.3% in assay [4]; 26% in assay [5]; 40.1% in assay [6]. For the same molecule, the growth in assay [7] is 31.5%; in assay [8], 31.3%; in assay [9], 48.2%; in assay [10], 7.07% (active); in [11], 27.9%; in assay [13], 43.9%. Besides, the growth is 25.3% in [14]; 29.5% in assay [15]; 22.4% in [16]; 53.1% in assay [17]; 29.5% in [18].
